Bioassay records: PubChem, The Scripps Research Institute Molecular Screening Center
Shown are actives, neighbours in structure and some others; about 2.6% of the full set was active somewhere.
TCR-CD3 inh = inhibitors of human TCR-CD3 interaction, primary screen, biochemical, fluorescence, TAMRA-labeled TCR probe | T-cell receptor (TCR) | inhibition, % at 9.4 µM | 360,000 compounds, 0.37% hits; in the data active = inhibition above about 19%;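 also: recombinant mutant TCR 2C K166C tagged with TAMRA read by polarization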
SIAE primary = human SIAE inhibitors, primary screen, biochemical, fluorescence polarization, FP-Rh probe, 1536-well HTS; 370,000 compounds, 0.69% hits; AID 1053197, 2014; inhibition, % at 9.66 µM; SIAE FP-Rh probe binding;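 active = inhibition above a cutoff: mean of compounds within the control limits plus 3 SD of those, cut at about 17% in these data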
PRMT1 FP inh = PRMT1 methyltransferase inhibitors, primary screen, biochemical, fluorescence polarization; Protein arginine N-methyltransferase 1 (Homo sapiens), Q99873; recombinant PRMT1, activity-based probe fluorescence polarization; inhibition, % at 2.79 µM; 370,000 compounds, 1.3% hits;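 active = inhibition above about 21% made by adding two undisclosed values, limit read from the data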
Fam108B inh = mouse Fam108B serine hydrolase inhibitors, primary screen, counter-screen for RBBP9 inhibitor project, biochemical, fluorescence polarization | recombinant Fam108B, FP-Rh probe fluorescence polarization | inhibition, % at 9.51 µM | 300,000 compounds, 0.33% hits | AID 1947, 2009;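 active = inhibition above the screen mean inhibition plus 3 SD, computed separately per campaign, cut at about 18% in these data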;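 also: inhibitors lower polarization as less probe binds the enzyme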
PME-1 primary = PME-1 inhibitors via competitive probe labeling, primary screen, biochemical, fluorescence polarization, FP-Rh probe, HTS; Protein phosphatase methylesterase 1 (Homo sapiens), Q9Y570; recombinant PME-1; inhibition, % at 5.9 µM; 320,000 compounds, 0.53% hits; AID 2130, 2009;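 active = inhibition above the campaign mean of all compounds plus 3 SD, cut at about 26% in these data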;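 also: competitive labeling of PME-1 active site by serine hydrolase directed probe; inhibitors block probe labeling so polarization falls and inhibition rises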
PAD4 FP inh = human PAD4 inhibitors, primary screen, biochemical, fluorescence polarization, 1536-well format; recombinant PAD4, RCA probe fluorescence polarization; 330,000 compounds, 0.41% hits; inhibition, % at 6.36 µM;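 active = percent inhibition above a cutoff equal to the mean of all tested compounds plus 3 SD, cut at about 15% in these data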
PRMT1 inh conf = PRMT1 methyltransferase inhibitors, confirmation, biochemical, fluorescence polarization, triplicate | inhibition, % at 2.79 µM | shares compounds with PRMT1 FP inh | AID 687036, 2013 | recombinant His-PRMT1, activity-based probe fluorescence polarization | 3,300 compounds, 42% hits;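 active = mean inhibition across replicates above the hit cutoff derived for the earlier primary screen, cut at about 22% in these data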
Each line names hits and unclear results; the compound was inactive in the other large screens (follow-up assays come after a bar, where shown).

N#Cc1cc(C#N)c(SCC(=O)N2CC(=O)Nc3ccccc32)nc1N	none (no result: Fam108B inh)
COc1ccc(OC)c2[nH]c(=O)c(CCNC(=O)C(C)C)cc12	none
Cc1ccc(CNC(=O)CSc2c3c(nc4cc(Cl)ccc24)CCCC3)o1	PRMT1 FP inh 60 | PRMT1 inh conf inactive
CCS(=O)(=O)c1ncc(Cl)c(C(=O)Nc2ccc(S(=O)(=O)N3CCC(C)CC3)cc2)n1	PRMT1 FP inh 31 | PRMT1 inh conf inactive
Cc1cc(C)nc(SCCc2ccncc2)n1	PRMT1 FP inh 30 | PRMT1 inh conf inactive
CC(=NNc1nc2ccccc2s1)c1ncccn1	none (no result: Fam108B inh, PME-1 primary, PAD4 FP inh)
CCOC(=O)N1CCN(c2cc(C)c(C(C)=O)cc2F)CC1	none
COC(=O)[C@]12C[C@H](CC(=O)NCc3cccc4ccccc34)C(=O)N(Cc3ccc(Cl)cc3Cl)C1=C[C@H](COCc1ccccc1)O[C@@H]2C	PRMT1 FP inh 68 (no result: TCR-CD3 inh, Fam108B inh, PME-1 primary, PAD4 FP inh) | PRMT1 inh conf inactive
CCN(CC)C(=O)[C@H]1C[C@H](CC(=O)NC/C=C(\C)CCC=C(C)C)C(=O)N2CCc3c([nH]c4cc(-c5ccco5)ccc34)[C@]12C	none (no result: Fam108B inh, PME-1 primary)
CC(C)(C)[C@@H]1/C(=C/C2CC2)N2C(=O)C[C@@H](c3ccccc3)N=C2N1Cc1ccc2c(c1)OCO2	none (no result: TCR-CD3 inh, Fam108B inh, PME-1 primary, PAD4 FP inh)
COc1ccc(CN2CN3Cc4ccccc4C3CS2(=O)=O)cc1 (centres undefined)	none (no result: TCR-CD3 inh, Fam108B inh, PME-1 primary, PAD4 FP inh)
CCN1CCN(C(=S)c2ccc(O)cc2)CC1	PRMT1 FP inh 81 | PRMT1 inh conf 52
O=C(Nc1cccc(NC(=O)c2cc([N+](=O)[O-])ccc2Cl)n1)c1cc([N+](=O)[O-])ccc1Cl	none (no result: TCR-CD3 inh, SIAE primary, PRMT1 FP inh)
O=C(Sc1cccc2cccnc12)c1ccc(F)cc1	PRMT1 FP inh 27 (no result: Fam108B inh, PME-1 primary, PAD4 FP inh) | PRMT1 inh conf 27
CCOC(=O)c1ccoc1CSCc1ccc(C(=O)OC)o1	PRMT1 FP inh 39 | PRMT1 inh conf 45
CCOC(=O)c1c(-c2ccco2)csc1NC(=O)COC(=O)c1cnccn1	PRMT1 FP inh 25 | PRMT1 inh conf inactive
O=S1(=O)c2ccc(N3CC[C@H](O)C3)cc2O[C@@H]2CCN1C2	none (no result: TCR-CD3 inh, Fam108B inh, PME-1 primary, PAD4 FP inh)
CN(C)S(=O)(=O)c1cccc(C(=O)C2=C3SC=C(c4ccccc4)N3CC2)c1	PRMT1 FP inh 26.5 | PRMT1 inh conf 27.9
COc1ccc(S(=O)(=O)Nc2cc(Sc3ncn[nH]3)c(O)c3ccccc23)cc1	PRMT1 FP inh 95.9 (no result: Fam108B inh, PME-1 primary, PAD4 FP inh) | PRMT1 inh conf 86.9
CC(=O)Nc1ccc2c(c1)C(=O)c1ccccc1C2=O	none
O=[N+]([O-])c1cnc2ccccc2c1Sc1ccccc1	PRMT1 FP inh 73.2 (no result: TCR-CD3 inh, Fam108B inh, PME-1 primary, PAD4 FP inh) | PRMT1 inh conf 70.8
Cc1ccccc1C(=O)NC1CCCCN(C(C)C)C1=O (centres undefined)	none (no result: TCR-CD3 inh, Fam108B inh, PME-1 primary, PAD4 FP inh)
CCCN=Cc1sc2ccc(OCC)cc2c1O	PRMT1 FP inh 88 | PRMT1 inh conf 29
O=C(CSc1nccn(-c2ccc(Br)cc2)c1=O)Nc1ccccc1F	PRMT1 FP inh 46.0 | PRMT1 inh conf inactive
COc1ccc(S(=O)(=O)N2CCCCC2)cc1NC(=O)CCc1nc2ccccc2c(=O)[nH]1	none
O=C1CSC(c2cccc(O)c2)N1Cc1ccccc1 (centres undefined)	none
Cc1ccccc1N(Cc1cc(=O)[nH]c2ccccc12)C(=O)CCl	none
N#CCC(=O)Nc1ccc(C(=O)OCC(=O)NCCCc2ccccc2)cc1	none
O=C(CCSc1ccc(Cl)cc1)c1ccco1	PRMT1 FP inh 41 | PRMT1 inh conf 66
CCN(CC)C(=O)CC[C@H]1CC[C@]2(CCCN(Cc3cccs3)C2)O1	none (no result: TCR-CD3 inh, Fam108B inh, PME-1 primary, PAD4 FP inh)
CCN1CCN(C(=S)c2ccc(Br)cc2)CC1	PRMT1 FP inh 36 | PRMT1 inh conf 35
CC(C)n1cc(/C=C/c2cc[n+](C)cc2)c2ccccc21	PRMT1 FP inh 31 (no result: Fam108B inh, PME-1 primary, PAD4 FP inh) | PRMT1 inh conf inactive
COP(=O)(CC(=O)C(Cc1ccccc1)NC(=O)OC(C)(C)C)OC (centres undefined)	none (no result: TCR-CD3 inh, Fam108B inh, PME-1 primary, PAD4 FP inh)
O=C(NC1CCC(O)CC1)c1ccc(-c2ccc([N+](=O)[O-])cc2)o1 (centres undefined)	PRMT1 FP inh 36 | PRMT1 inh conf inactive
